Screens deposited in PubChem BioAssay by National Center for Advancing Translational Sciences (NCATS).
An excerpt weighted towards active compounds, which were near 13% of everything screened.
HCV inhibitor: inhibitors of hepatitis C virus infection; Potency, µM (highest dose often 41.8 µM), hits mostly inhibitors; 3.4% of 340,000 active; Huh7.5.1 HCVcc-Cre infection, luciferase reporter, 44 h; active = well fitted inhibition curve with a large enough effect; inconclusive = small, poorly fitted or top-dose-only effect, or another doubt; inactive = no such curve, though single readings can be large or run the other way
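Antiviral activity was scored by luciferase reporter output from cells infected with HCVcc-Cre (~0.5 moi) in presence of compound, 44 h infection period, cells seeded 1,000/well 4 h prior.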
FMDV inh: antivirals against foot and mouth disease virus; AID 1159524; Potency, µM (series often up to 57.9 µM), most hits filed as inhibitors; 1.2% of 410,000 active; FMDV antiviral cell-based qHTS; calls by dose curve; tested in HEK293T cells; also: read-out not given here; nearly all actives have a fitted effect of over 45% in size
CHX counter: counter-screen hit for Shiga toxin inhibitors, cycloheximide; 12% of 300,000 active; max response, %; cell reporter, cycloheximide protein synthesis inhibition counterscreen; in the data active = max response mostly above about 13%, no sharp cut-off; inactive = mostly below about 14%; also: read at 38.3 µM for the half of the compounds with a filed dose
Lassa entry inh: inhibitors of Lassa virus binding or cell entry | Lassa virus pseudotype entry inhibition, cell reporter | Potency, µM (series often up to 37.9 µM), hits mostly inhibitors | 1.2% of 300,000 active; calls by dose curve; tested in HEK293 cells; also: nearly all actives have a fitted effect of over 50% in size
Shiga inhibitor: Shiga toxin inhibition. Vero cells, Shiga toxin protein synthesis inhibition reporter. inhibition, % at 38.7 µM. 9.2% of 290,000 active; in the data active = inhibition mostly above about 28%, no sharp cut-off; inactive = mostly below about 43%
Marburg entry inh: Marburg virus entry inhibition; Marburg virus pseudotyped entry inhibition, cell reporter; 1.8% of 300,000 active; Potency, µM (series often up to 37.8 µM), most hits filed as inhibitors; AID 540276; calls by dose curve; tested in HEK293 cells
Each line names hits and unclear results; the compound was inactive in the other large screens.

Cc1[nH]c2ccccc2c1C(=O)COc1ccccc1	CHX counter 14.8
COC(=O)[C@@H]1C=C[C@H](C)[C@H](CCOc2ccccc2)O1	none (no result: HCV inhibitor, FMDV inh, CHX counter, Lassa entry inh, Shiga inhibitor)
Cc1ccc(S(=O)(=O)NCCC(=O)NCC(c2cccs2)N(C)C)cc1 (centres undefined)	none (no result: CHX counter, Lassa entry inh, Shiga inhibitor, Marburg entry inh)
CCCNC(=O)c1ccc(C2SCC(=O)N2CCc2ccccc2)cc1 (centres undefined)	HCV inhibitor inconclusive, Lassa entry inh 10µM
Cc1ccccc1C(=O)c1cccn1CC(=O)NCC(C)c1ccccc1 (centres undefined)	none (no result: Lassa entry inh, Marburg entry inh)
CCCSc1nnc(NC(=O)Nc2ccccc2OC)s1	CHX counter 34, Shiga inhibitor 96 (no result: Lassa entry inh, Marburg entry inh)
COc1cccc(CN(C)C(=O)CCN(c2ccccc2)S(=O)(=O)c2ccc(C)cc2)c1OC	HCV inhibitor 11.2µM, Lassa entry inh inconclusive, Marburg entry inh inconclusive (no result: CHX counter, Shiga inhibitor)
CCCOc1ccc(C(=O)NCc2ccco2)cc1	CHX counter 35, Lassa entry inh inconclusive, Shiga inhibitor 74
CCOC(=O)C(C)N1C(=O)S/C(=C/c2cc(C)n(-c3ccccn3)c2C)C1=O (centres undefined)	HCV inhibitor 10µM, CHX counter 31, Shiga inhibitor 114, Marburg entry inh inconclusive
Cc1c(C)n(CCc2ccccc2)c2ncnc(NCCO)c12	CHX counter 52, Shiga inhibitor 68 (no result: Lassa entry inh, Marburg entry inh)
CC1=C(C(=O)N(C)C)CC(CC(=O)NCc2cccs2)C(=O)N1Cc1ccc(C(C)(C)C)cc1 (centres undefined)	none (no result: HCV inhibitor, CHX counter, Lassa entry inh, Shiga inhibitor, Marburg entry inh)
CC(=O)c1ccc(OC(=O)C2c3ccccc3Oc3ccccc32)cc1	Marburg entry inh inconclusive
Cc1ccc(C(=O)NC2CC(=O)N(c3ccc4c(c3)OCCO4)C2)cc1[N+](=O)[O-] (centres undefined)	none (no result: CHX counter, Shiga inhibitor)
COc1ccc(C=C2C(=O)OC(C)(C)OC2=O)cc1OC	none (no result: Lassa entry inh, Marburg entry inh)
COc1ccc(Nc2nc(C(=O)NCc3ccco3)cs2)cc1	HCV inhibitor inconclusive, CHX counter 14 (no result: Lassa entry inh, Marburg entry inh)
Clc1ncccc1-c1nnn(-c2ccccc2)n1	HCV inhibitor inconclusive, CHX counter 50, Shiga inhibitor 56 (no result: Lassa entry inh, Marburg entry inh)
Fc1ccc(Cn2cccc2C2=NC(c3ccccc3)CO2)cc1 (centres undefined)	CHX counter 68.7, Shiga inhibitor 74.9
Cc1ccc(-c2cnc(C(O)c3ccc(C)cc3)[nH]2)cc1 (centres undefined)	none (no result: HCV inhibitor, CHX counter, Lassa entry inh, Shiga inhibitor, Marburg entry inh)
COc1ccccc1N1C(=O)CC(N2CCc3ccccc32)C1=O (centres undefined)	none
Cc1nn(-c2ccccc2)c(C)c1/C=N/NC(=O)c1cnccn1	CHX counter 16 (no result: Lassa entry inh, Marburg entry inh)
CC1C(=O)OC2C(O)C34C5OC(=O)[C@@]3(OC3OC(=O)[C@H](O)[C@]34C(C(C)(C)C)C5O)[C@]12O (some centres undefined)	none (no result: HCV inhibitor, CHX counter, Lassa entry inh, Shiga inhibitor, Marburg entry inh)
Cc1cccnc1NC(=O)COc1ccc2oc3c(c2c1)CCCC3	CHX counter 29, Lassa entry inh inconclusive, Shiga inhibitor 28
Cc1cc(C)c(NC(=O)CN2C(=O)NC3(CCOc4ccccc43)C2=O)c(C)c1 (centres undefined)	none
CN1CCN(C2=Nc3ccccc3Sc3ccc(Cl)cc32)CC1	none (no result: HCV inhibitor, CHX counter, Lassa entry inh, Shiga inhibitor, Marburg entry inh)
CCN(CC)C(=O)CCCOc1ccc(Cl)cc1Cl	Shiga inhibitor 90.7
CCOc1ccc(N2CC(C(=O)Nc3cccc(S(=O)(=O)N4CCCC4)c3)CC2=O)cc1 (centres undefined)	HCV inhibitor 10µM, Lassa entry inh inconclusive (no result: CHX counter, Shiga inhibitor)
CC(C)c1ccccc1OCC(=O)Nc1cc(S(=O)(=O)N2CCOCC2)ccc1N1CCCC1	HCV inhibitor inconclusive, Lassa entry inh inconclusive, Marburg entry inh inconclusive (no result: CHX counter, Shiga inhibitor)
C=CCc1ccc(OCC(O)CN2CCC(Cc3ccccc3)CC2)c(OC)c1 (centres undefined)	HCV inhibitor 6.31µM, Lassa entry inh 12.6µM, Marburg entry inh inconclusive
OC[C@H]1OC(Nc2ccc(N=Nc3ccccc3)cc2)[C@@H](O)[C@@H](O)[C@@H]1O (some centres undefined)	CHX counter 37, Shiga inhibitor 112 (no result: Lassa entry inh, Marburg entry inh)
Cc1cc(NC(=O)Nc2cccc(C(F)(F)F)c2)no1	none
Cc1cc(N(C)C)ccc1N=Nc1ccc(N)cc1	HCV inhibitor inconclusive, Lassa entry inh inconclusive, Marburg entry inh inconclusive (no result: CHX counter, Shiga inhibitor)
CCOc1ccc(C(=O)Nc2nnc(SCC(=O)NCC3CCCO3)s2)cc1 (centres undefined)	CHX counter 37.6 (no result: Lassa entry inh, Marburg entry inh)
Cc1ccccc1OCCn1cnc2c(N)ncnc21	CHX counter 11.4
